Sampled rows, rich in hits. Any-hit rate of the full collection: about 6.2%.
ATXN2 expr inh – ATXN2 expression inhibition | HEK-293 ATXN2-luciferase reporter, luminescence, 24 h | Potency, µM (highest dose often 57 µM), inactives show at the top dose activity change, negative = inhibition, actives largely listed as inhibitors | 360,000 tested, 0.72% active | AID 1745845; further: on the % scale 0 is the no-effect control and ±100 the full control effect; nearly all actives have a fitted effect of over 55% in size
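qHTS (up to 57 uM final) was run with 24 h compound exposure of reporter cells at 37 °C. Each well was multiplexed: SteadyGlo luminescence measured ATXN2-luciferase expression after a fluorogenic Gly-Phe-AFC viability readout (25 uM final).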
HT1080-NT tox – kills 2HG-producing HT-1080-NT fibrosarcoma cells. 360,000 tested, 1.6% active. HT-1080-NT fibrosarcoma viability, CellTiter-Glo ATP luminescence, 48 h. Potency, µM (top dose mostly 46.1 µM), inactives show at the highest dose activity, negative = less viability, actives largely listed as cytotoxic;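 further: NT is the 2HG producing partner of a matched IDH1 knockdown line; 0% = DMSO-treated cells and -100% = media-only wells without cells; nearly all actives have a fitted effect of over 55% in size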
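HT-1080-NT fibrosarcoma cells (2HG-overproducing), 750 cells/well in RPMI with 5% FBS, dosed after 2 h and incubated 48 h at 37C. CellTiter-Glo luminescence normalized to DMSO and no-cell wells; concentration-response curves fitted and classed.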
HT1080 IDH1KD tx – HT-1080 IDH1 knockdown cell toxicity (counter line). HT-1080 IDH1 knockdown viability, ATP luminescence, 48 h. Potency, µM (titrated, usually from 46.1 µM), for inactives: top-dose activity, negative = toxicity, usual class: cytotoxic. 360,000 tested, 2% active. AID 686971;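 further: 0% = DMSO wells and -100% = cell-free medium wells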
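Knockdown cells (IDH1KD HT-1080) received compounds 2 h after plating at 750 cells/well and were kept 48 h at 37 °C in 5% FBS RPMI. A CellTiter-Glo luminescence read gave % activity for curve fitting.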
KB-3-1 tox – kills parental KB-3-1 adenocarcinoma cells; KB-3-1 viability, CellTiter-Glo ATP luminescence, 72 h; Potency, µM (series often up to 46.1 µM), usual class: cytotoxic; 400,000 tested, 1.4% active; AID 1347075; further: on the % scale 0 is the no-effect control and ±100 the full control effect; nearly all actives have a fitted effect of over 60% in size
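Cytotoxicity measured as CellTiter-Glo luminescence after 72 h at 37 C. Compound titrations were pinned onto drug-naive KB-3-1 parental adenocarcinoma cells grown in DMEM with 10% FBS, and normalized data fitted to concentration-response curves.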
S2 tox – cell viability loss in ATXN counter-screen | S2 cells (HEK-293 line with an ATXN2-luciferase reporter) viability, CellTiter-Fluor protease fluorescence, 24 h | Potency, µM (highest dose often 56.7 µM), hits mostly cytotoxic | 400,000 tested, 0.49% active | AID 651635; further: nearly all actives have a fitted effect of over 40% in size
KB-V1 MDR tox – kills drug-selected multidrug resistant KB-V1 cells; KB-V1 MDR cells viability, CellTiter-Glo, 72 h; Potency, µM (doses to about 46.1 µM), hits mostly cytotoxic; 400,000 tested, 3.4% active; further: on the % scale 0 is the no-effect control and ±100 the full control effect; nearly all actives have a fitted effect of over 60% in size
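Drug-selected KB-V1 cells, grown in DMEM lacking phenol red with 10% FBS, receive compound titrations; after three days at 37 degrees C, surviving cell ATP is quantified by CellTiter-Glo luminescence and responses normalized and curve-fitted.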
* hit, by the source's call; i = inactive; ? = inconclusive; / = no result given; ! = not confirmed by another sample. The call rests on the fitted dose curve; in most records, active means well fitted curve in the direction sought with a large enough effect; inconclusive means small, poorly fitted or top-dose-only effect, or another doubt; inactive means no such curve, though single readings can be large; an effect the other way counts as inactive or inconclusive. Potency means the concentration at half of the fitted maximal effect.

SMILES | ATXN2 expr inh | HT1080-NT tox | HT1080 IDH1KD tx | KB-3-1 tox | S2 tox | KB-V1 MDR tox
O=C(O)/C=C/C(=O)c1ccc2c(c1)CCc1ccccc1-2 | 5.6µM* | 18µM* | ? | 13µM* | 7.1µM* | ?
O=S(=O)(c1cccs1)N1CCN(CC(O)COc2cc(Cl)ccc2Cl)CC1 (stereo not drawn) | -39% | -25% | ? | ? | i | 8.2µM*
Cc1oc(-c2ccc(Cl)cc2)nc1CN1CCCC(C(=O)NCc2ccccn2)C1 (stereo not drawn) | -9% | -11% | -1% | i | i | i
CC(C)C(=O)Nc1cccc(-c2cnc3ccccc3n2)c1 | 12% | 13% | -5% | i | i | 13µM*
CCOC(=O)COc1nc2c(c(-c3ccco3)c1C#N)CCc1ccccc1-2 | -9% | -1% | 4% | i | i | i
CC1(C)CC(=O)C(c2ccccc2)(c2ccccc2)C(=O)C1 | -22% | 0% | 6% | i | i | i
Cc1cccc2sc(N(CCCN(C)C)C(=O)c3ccc(Cl)s3)nc12 | 22µM*! | -18% | ? | i | ? | i
Cc1onc(-c2c(Cl)cccc2Cl)c1C(=O)Cl | 6% | / | / | / | i | /
O=C(Nc1ccc(N2CCN(C(=O)c3cccs3)CC2)cc1)c1ccccc1Cl | -29% | ? | 9.2µM* | 16µM* | i | ?
O=C(Nc1ccccc1)c1cccc(NC(=O)c2ccco2)c1 | -3% | -10% | 2% | i | i | ?
CCOC(=O)c1cccc(NC(=O)c2cc3c(=O)n(Cc4cccnc4)ccc3nc2C)c1 | -7% | / | / | i | i | i
CCOc1ccccc1N1CCN(C(=O)C2c3ccccc3Oc3ccccc32)CC1 | -22% | ? | 18µM* | 13µM* | i | 15µM*
S=C(NCc1ccccc1)C(=S)NCc1ccccc1 | 14% | 1% | 0% | i | ? | i
CCc1ccc(NC(=O)CSC2=Nc3ccccc3C3=NC(CCC(=O)NCc4ccccc4)C(=O)N23)cc1 (stereo not drawn) | 2% | / | / | i | i | i
COc1ccccc1N1CCN(c2ccnc3cc(Cl)ccc23)CC1 | 11µM* | 3.7µM* | 7.3µM* | 6.5µM* | ? | ?
CC(C)NC(=O)NC(=O)COC(=O)c1c2c(nc3ccccc13)CCC2 | -34% | ? | 26µM* | i | i | 21µM*
CC(C)C(OC(=O)CN1C(=O)COc2ccccc21)C(=O)NC1CCCC1 (stereo not drawn) | -4% | 15% | 2% | i | i | 6.5µM*
CCCCn1c(=O)nc2n(-c3ccccc3C)c3ccccc3cc-2c1=O | 0% | 8% | 9% | i | i | 10µM*
COc1cc(/C=N/NC(=O)COc2c(C)cc([N+](=O)[O-])cc2C)ccc1OC(=O)c1ccccc1Br | 7% | -11% | -11% | i | i | i
Cc1ccc(-c2nnc3ccc(SCC(=O)N4CCCc5ccccc54)nn23)cc1 | ? | -24% | ? | i | 8.9µM* | 16µM*
Cc1ccccc1N=C(c1ccccc1)C1C(=O)c2ccccc2C1=O | 3% | ? | ? | ? | i | 21µM*
COc1ccc(CSc2nnnn2Cc2ccccc2)cc1OC | -2% | 3% | 2% | i | i | 23µM*
O=C1c2[nH]nc(-c3ccccc3O)c2C(c2ccc(Cl)cc2)N1Cc1ccco1 (stereo not drawn) | / | / | / | ? | / | i
COc1ccc(Oc2nc3c(c(=O)n(Cc4ccccc4Cl)c(=O)n3C)n2C)cc1 | 3% | / | / | ? | i | ?
COc1ccc(C(=O)NCc2ccc3c(c2)CCN3C(=O)c2cccc(C)c2)cc1OC | / | / | / | i | / | i
Cc1cc(-c2n[nH]c(=S)n2/N=C/c2ccc(Cl)c([N+](=O)[O-])c2)n[nH]1 | -19% | 6.5µM* | 4.6µM* | ? | i | i
